Test results: PubChem BioAssay AID1159580 (chemical genetic matrix, 2015)
“And” between values parts separate entries of the source, which are not always exact repeats. Equal entries are not always repeated. In all, about 5,500 compounds went through this assay and about 2,000 (36%) were called active. Roughly 18% stayed inconclusive and do not appear here. No stated cut-off is given here; in the data, active means normalized growth mostly below about 0.91 (no sharp cut-off); inconclusive means no clear call, values can overlap the other calls; inactive means mostly above about 0.92. Some of the results follow.

Assay: chemical genetic growth profiling, strain panel (AID 1159580);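 further: tested at 20 µM; growth read once vehicle control cultures reached saturation at 30 °C; 1 = growth at the plate median or of vehicle wells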
Settings: growth OD
[1] = S. cerevisiae deletion strains, locus YAL013W, strain DEP1, stronger effect = lower value
[2] = S. cerevisiae deletion strains, locus YAL040C, strain CLN3, stronger effect = lower value
[3] = S. cerevisiae deletion strains, locus YCL061C, strain MRC1 (second series), stronger effect = lower value
[4] = S. cerevisiae deletion strains, locus YDR150W, strain NUM1, stronger effect = lower value
[5] = S. cerevisiae deletion strains, locus YDR363W, strain ESC2, stronger effect = lower value
[6] = S. cerevisiae deletion strains, locus YER002W, strain NOP16, stronger effect = lower value
[7] = S. cerevisiae deletion strains, locus YGR229C, strain SMI1, stronger effect = lower value
[8] = S. cerevisiae deletion strains, locus YHR030C, strain SLT2, stronger effect = lower value
[9] = S. cerevisiae deletion strains, locus YHR079C, strain IRE1, stronger effect = lower value
[10] = S. cerevisiae deletion strains, locus YJL095W, strain BCK1, stronger effect = lower value
[11] = S. cerevisiae deletion strains, locus YJR066W, strain TOR1, stronger effect = lower value
[12] = S. cerevisiae deletion strains, locus YLR113W, strain HOG1, stronger effect = lower value
[13] = S. cerevisiae deletion strains, locus YMR307W, strain GAS1, stronger effect = lower value
[14] = S. cerevisiae deletion strains, locus YNL175C, strain NOP13, stronger effect = lower value
[15] = S. cerevisiae deletion strains, locus YNL183C, strain NPR1, stronger effect = lower value
[16] = S. cerevisiae deletion strains, locus YNL197C, strain WHI3, stronger effect = lower value
[17] = S. cerevisiae deletion strains, locus YNL224C, strain SQS1, stronger effect = lower value
[18] = S. cerevisiae deletion strains, locus YOR083W, strain WHI5 (second series), stronger effect = lower value
[19] = S. cerevisiae deletion strains, locus YOR231W, strain MKK1, stronger effect = lower value
[20] = S. cerevisiae deletion strains, locus YPL055C, strain LGE1, stronger effect = lower value
[21] = S. cerevisiae deletion strains, locus YPL256C, strain CLN2, stronger effect = lower value

Measured: normalized growth

C[N+](C)(C)CCCCCC[N+](C)(C)C
inactive: [1] 1.01 | [2] 0.978 and 0.988 | S. cerevisiae deletion strains, locus YBR021W, strain FUR4, stronger effect = lower value 0.997 | S. cerevisiae deletion strains, locus YBR229C, strain ROT2, stronger effect = lower value 0.995 | S. cerevisiae deletion strains, locus YCL029C, strain bik1, stronger effect = lower value 0.988 | [3] 1.01 and 1 | S. cerevisiae deletion strains, locus YDL035C, strain GPR1, stronger effect = lower value 1 | S. cerevisiae deletion strains, locus YDL074C, strain BRE1, stronger effect = lower value 1.07 | S. cerevisiae deletion strains, locus YDL101C, strain DUN1, stronger effect = lower value 0.993 | S. cerevisiae deletion strains, locus YDL134C, strain PPH21, stronger effect = lower value 0.98 | S. cerevisiae deletion strains, locus YDL185W, strain tfp1, stronger effect = lower value 0.984 | S. cerevisiae deletion strains, locus YDL192W, strain arf1, stronger effect = lower value 0.98 | S. cerevisiae deletion strains, locus YDR101C, strain arx1, stronger effect = lower value 1.03 | [4] 1 and 0.998 | S. cerevisiae deletion strains, locus YDR162C, strain NBP2, stronger effect = lower value 0.985 | S. cerevisiae deletion strains, locus YDR318W, strain mcm21, stronger effect = lower value 0.984 | [5] 1.01 and 0.998 | S. cerevisiae deletion strains, locus YDR388W, stronger effect = lower value 0.982 | S. cerevisiae deletion strains, locus YDR502C, strain sam2, stronger effect = lower value 0.985 | S. cerevisiae deletion strains, locus YEL061C, strain CIN8, stronger effect = lower value 0.993 | [6] 1.03 and 1 | S. cerevisiae deletion strains, locus YER110C, stronger effect = lower value 0.979 | S. cerevisiae deletion strains, locus YER155C, strain BEM2, stronger effect = lower value 0.998 | S. cerevisiae deletion strains, locus YER167W, strain BCK2, stronger effect = lower value 0.994 | S. cerevisiae deletion strains, locus YGL078C, strain dbp3, stronger effect = lower value 0.981 | S. cerevisiae deletion strains, locus YGL086W, strain mad1, stronger effect = lower value 1.02 | S. cerevisiae deletion strains, locus YGL248W, strain PDE1, stronger effect = lower value 1 | S. cerevisiae deletion strains, locus YGR078C, strain PAC10, stronger effect = lower value 1.03 and 0.99 | S. cerevisiae deletion strains, locus YGR135W, strain pre9, stronger effect = lower value 0.95 | [7] 0.99 | S. cerevisiae deletion strains, locus YGR252W, strain gcn5, stronger effect = lower value 0.948 | [8] 0.987 and 1.05 | S. cerevisiae deletion strains, locus YHR079C, strain IRE1 (second series), stronger effect = lower value 0.993 | [9] 1.04 | S. cerevisiae deletion strains, locus YHR094C, strain hxt1, stronger effect = lower value 0.987 | S. cerevisiae deletion strains, locus YHR129C, strain ARP1, stronger effect = lower value 0.988 | S. cerevisiae deletion strains, locus YHR200W, strain rpn10, stronger effect = lower value 0.989 | S. cerevisiae deletion strains, locus YIL066C, strain RNR3, stronger effect = lower value 0.994 | S. cerevisiae deletion strains, locus YIL073C, strain SPO22, stronger effect = lower value 0.953 | S. cerevisiae deletion strains, locus YIL125W, strain kgd1, stronger effect = lower value 1 | S. cerevisiae deletion strains, locus YIR030C, strain dcg1, stronger effect = lower value 0.985 | [10] 1 and 1.05 | S. cerevisiae deletion strains, locus YJL134W, strain LCB3, stronger effect = lower value 0.989 | S. cerevisiae deletion strains, locus YJL168C, strain set2, stronger effect = lower value 1 | S. cerevisiae deletion strains, locus YJL187C, strain SWE1 (second series), stronger effect = lower value 0.999 | S. cerevisiae deletion strains, locus YJR043C, strain POL32, stronger effect = lower value 1 | [11] 0.96 | S. cerevisiae deletion strains, locus YJR075W, strain HOC1, stronger effect = lower value 0.998 and 1.01 | S. cerevisiae deletion strains, locus YKL009W, strain mrt4, stronger effect = lower value 0.99 | S. cerevisiae deletion strains, locus YKL068W, stronger effect = lower value 0.988 | S. cerevisiae deletion strains, locus YKL085W, strain MDH1 (second series), stronger effect = lower value 0.998 | S. cerevisiae deletion strains, locus YKL085W, strain MDH1, stronger effect = lower value 0.998 | S. cerevisiae deletion strains, locus YKL190W, strain CNB1, stronger effect = lower value 1.01 | S. cerevisiae deletion strains, locus YKR001C, strain vps1, stronger effect = lower value 1 | S. cerevisiae deletion strains, locus YLR039C, strain RIC1, stronger effect = lower value 1 | S. cerevisiae deletion strains, locus YLR058C, strain SHM2, stronger effect = lower value 0.987 | S. cerevisiae deletion strains, locus YLR102C, strain apc9, stronger effect = lower value 0.987 | [12] 1.1 | S. cerevisiae deletion strains, locus YLR262C, strain YPT6, stronger effect = lower value 0.97 | S. cerevisiae deletion strains, locus YLR268W, strain sec22, stronger effect = lower value 0.99 | S. cerevisiae deletion strains, locus YLR330W, strain CHS5, stronger effect = lower value 0.99 | S. cerevisiae deletion strains, locus YLR342W, strain FKS1 (second series), stronger effect = lower value 0.976 | S. cerevisiae deletion strains, locus YLR371W, strain rom2, stronger effect = lower value 0.988 | S. cerevisiae deletion strains, locus YLR418C, strain cdc73, stronger effect = lower value 0.946 | S. cerevisiae deletion strains, locus YML016C, strain PPZ1, stronger effect = lower value 0.99 | S. cerevisiae deletion strains, locus YML032C, strain rad52, stronger effect = lower value 1 | S. cerevisiae deletion strains, locus YML124C, strain tub3, stronger effect = lower value 0.995 | S. cerevisiae deletion strains, locus YMR078C, strain ctf18, stronger effect = lower value 0.983 | S. cerevisiae deletion strains, locus YMR223W, strain ubp8, stronger effect = lower value 0.964 | S. cerevisiae deletion strains, locus YMR263W, strain SAP30, stronger effect = lower value 1.01 and 0.998 | [13] 0.96 and 1.01 | S. cerevisiae deletion strains, locus YNL067W, strain RPL9B, stronger effect = lower value 1.01 | S. cerevisiae deletion strains, locus YNL128W, strain TEP1, stronger effect = lower value 0.992 and 1.01 | S. cerevisiae deletion strains, locus YNL153C, strain GIM3, stronger effect = lower value 1.03 and 1.01 | [14] 0.99 and 1.02 | [15] 1.01 | [16] 0.999 and 1.02 | [17] 0.994 and 1.04 | S. cerevisiae deletion strains, locus YNL233W, strain BNI4, stronger effect = lower value 1.01 | S. cerevisiae deletion strains, locus YNL250W, strain rad50, stronger effect = lower value 0.957 | S. cerevisiae deletion strains, locus YNL271C, strain bni1, stronger effect = lower value 0.984 | S. cerevisiae deletion strains, locus YNL298W, strain CLA4, stronger effect = lower value 0.981 | S. cerevisiae deletion strains, locus YNL307C, strain MCK1, stronger effect = lower value 0.985 | S. cerevisiae deletion strains, locus YNL322C, strain KRE1, stronger effect = lower value 0.998 and 0.995 | S. cerevisiae deletion strains, locus YNR052C, strain pop2, stronger effect = lower value 0.987 | S. cerevisiae deletion strains, locus YOL006C, strain TOP1, stronger effect = lower value 1.06 | S. cerevisiae deletion strains, locus YOL012C, strain htz1 1.51 | S. cerevisiae deletion strains, locus YOL147C, strain pex11, stronger effect = lower value 0.99 | S. cerevisiae deletion strains, locus YOR061W, strain CKA2, stronger effect = lower value 0.995 | S. cerevisiae deletion strains, locus YOR069W, strain VPS5, stronger effect = lower value 0.987 | [18] 0.968 and 0.999 | S. cerevisiae deletion strains, locus YOR136W, strain idh2, stronger effect = lower value 0.994 | S. cerevisiae deletion strains, locus YOR144C, strain elg1, stronger effect = lower value 0.993 | S. cerevisiae deletion strains, locus YOR184W, strain ser1, stronger effect = lower value 0.988 | [19] 1.09 | S. cerevisiae deletion strains, locus YOR316C, strain cot1, stronger effect = lower value 0.988 | [20] 1.04 | [21] 1.05 | S. cerevisiae deletion strains, locus YPR119W, strain clb2, stronger effect = lower value 0.997 | S. cerevisiae deletion strains, locus YPR141C, strain kar3, stronger effect = lower value 0.98 | S. cerevisiae deletion strains, locus YPR163C, strain tif3, stronger effect = lower value 1.01 | S. cerevisiae deletion strains, locus YPR167C, strain met16, stronger effect = lower value 0.983 | S. cerevisiae deletion strains, strain wtn01, stronger effect = lower value 0.982 | S. cerevisiae strains, strain wild type, stronger effect = lower value 0.995

C[N+](C)(C)CCCCCCCCCC[N+](C)(C)C
inactive: [1] 1 | [2] 1 | [3] 1 | [4] 0.989 | [5] 1.02 | [6] 0.995 | [7] 1.04 | [8] 0.973 | [9] 1.01 | [10] 1 | [11] 0.963 | [12] 1.01 | [13] 0.998 | [14] 1.01 | [15] 0.948 | [16] 1.03 | [17] 0.983 | [18] 0.95 | [19] 0.995 | [20] 1.02 | [21] 1.12
